# Data published in publication PMC5540273 (PLoS ONE, 2017).
# “And” between values parts separate entries of the source, which are not always exact repeats. Identical values can stand only once. Like-named read-outs stand apart in the source and are kept apart here.
# Key:
# Conditions in all cases: n = 1
# YES = tested on: T1, YES
# T1 construct: gene YES1
# YSK1 = tested on: T2, YSK1
# T2 construct: gene STK25
# YSK4 = tested on: T3, YSK4
# T3 construct: gene MAP3K19
# ZAK = tested on: ZAK
# ZAP70 = tested on: ZAP70
# p38-alpha = tested on: T4, p38-alpha
# T4 construct: gene MAPK14
# p38-beta = tested on: T5, p38-beta
# T5 construct: gene MAPK11
# p38-delta = tested on: p38-delta
# p38-gamma = tested on: T6, p38-gamma
# T6 construct: gene MAPK12
# [1] = concentration: 1 μM, replicates: in singlicate
# [2] = concentration: 1 μM,replicates: in singlicate, 1 µM
# 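Note: KINOMEscan kinase panel screen.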
smiles,measurement,setting,value
Cc1cccc(-c2cc(Nc3ccncc3)c3ccccc3n2)n1 [GSK223675],%Inh,YES; [1],0%
same,%Inh,YSK1; [1],8%
same,%Inh,YSK4; [1],13%
same,%Inh,ZAK; [1],82%
same,%Inh,ZAP70; [1],0%
same,%Inh,p38-alpha; [1],12%
same,%Inh,p38-beta; [1],0%
same,%Inh,p38-delta; [1],42%
same,%Inh,p38-gamma; [1],22%
Cc1cccc(-c2nc(C)cc(Nc3ccncc3)n2)n1 [GSK257997],%Inh,YES; [1],15%
same,%Inh,YSK1; [1],8%
same,%Inh,YSK4; [1],0%
same,%Inh,ZAK; [1],0%
same,%Inh,ZAP70; [1],0%
same,%Inh,p38-alpha; [1],9%
same,%Inh,p38-beta; [1],0%
same,%Inh,p38-delta; [1],51%
same,%Inh,p38-gamma; [1],6%
COc1cc(Nc2nccc(N3CCC(NC(=O)Nc4cc(C)ccc4C)C3)n2)cc(OC)c1OC (stereo not drawn) [GSK1379762],%Inh,YES; [1],10%
same,%Inh,YSK1; [1],0%
same,%Inh,YSK4; [1],27%
same,%Inh,ZAK; [1],3%
same,%Inh,ZAP70; [1],0%
same,%Inh,p38-alpha; [1],0%
same,%Inh,p38-beta; [1],0%
same,%Inh,p38-delta; [1],32%
same,%Inh,p38-gamma; [1],24%
Cl.c1ccc(-c2n[nH]cc2-c2ccnc(-c3ccc(CN4CCOCC4)cc3)c2)nc1 [GW776245],%Inh,YES; [1],0%
same,%Inh,YSK1; [1],0%
same,%Inh,YSK4; [1],0%
same,%Inh,ZAK; [1],13%
same,%Inh,ZAP70; [1],0%
same,%Inh,p38-alpha; [1],17%
same,%Inh,p38-beta; [1],23%
same,%Inh,p38-delta; [1],7%
same,%Inh,p38-gamma; [1],55%
O=c1cc(N2CCOCC2)nc2n(Cc3cccc(Cl)c3Cl)ccn12 [GSK2286295],%Inh,YES; [1],14%
same,%Inh,YSK1; [1],8%
same,%Inh,YSK4; [1],23%
same,%Inh,ZAK; [1],6%
same,%Inh,ZAP70; [1],0%
same,%Inh,p38-alpha; [1],0%
same,%Inh,p38-beta; [1],0%
same,%Inh,p38-delta; [1],40%
same,%Inh,p38-gamma; [1],27%
CC1=C(C(=O)Nc2cc3cn[nH]c3cc2F)C(c2ccc(C(F)(F)F)cc2)CC(=O)N1 (stereo not drawn) [GSK429286],%Inh,YES; [1],17%
same,%Inh,YSK1; [1],0%
same,%Inh,YSK4; [1],9%
same,%Inh,ZAK; [1],9%
same,%Inh,ZAP70; [1],0%
same,%Inh,p38-alpha; [1],0%
same,%Inh,p38-beta; [1],0%
same,%Inh,p38-delta; [1],21%
same,%Inh,p38-gamma; [1],0%
COc1cccc(NC(=O)NC2CCN(c3ccnc(Nc4ccc(F)cc4)n3)C2)c1 (stereo not drawn) [GSK1379721],%Inh,YES; [1],0%
same,%Inh,YSK1; [1],10%
same,%Inh,YSK4; [1],3%
same,%Inh,ZAK; [1],42%
same,%Inh,ZAP70; [1],0%
same,%Inh,p38-alpha; [1],4%
same,%Inh,p38-beta; [1],0%
same,%Inh,p38-delta; [1],35%
same,%Inh,p38-gamma; [1],2%
COc1cc2nccc(Nc3ccc(NC(=O)c4ccc(C)cc4)c(O)c3)c2cc1OC.Cl [GW440132],%Inh,YES; [1],17%
same,%Inh,YSK1; [1],20%
same,%Inh,YSK4; [1],9%
same,%Inh,ZAK; [1],23%
same,%Inh,ZAP70; [1],0%
same,%Inh,p38-alpha; [1],0%
same,%Inh,p38-beta; [1],0%
same,%Inh,p38-delta; [1],23%
same,%Inh,p38-gamma; [1],0%
Cn1ccc2ncnc(Oc3ccc(NC(=O)Nc4ccccc4)cc3)c21,%Inh,YES; [1],0%
same,%Inh,YSK1; [1],0%
same,%Inh,YSK4; [1],93.1%
same,%Inh,ZAK; [1],0%
same,%Inh,ZAP70; [1],0%
same,%Inh,p38-alpha; [1],0%
same,%Inh,p38-beta; [1],0%
same,%Inh,p38-delta; [1],6%
same,%Inh,p38-gamma; [1],0%
Cl.NC(=O)c1cccc(Nc2nccc(Nc3ccc(Oc4cccc(Cl)c4)c(Cl)c3)n2)c1 [GW659008],%Inh,YES; [1],54%
same,%Inh,YSK1; [1],0%
same,%Inh,YSK4; [1],0%
same,%Inh,ZAK; [1],53%
same,%Inh,ZAP70; [1],0%
same,%Inh,p38-alpha; [1],8%
same,%Inh,p38-beta; [1],0%
same,%Inh,p38-delta; [1],38%
same,%Inh,p38-gamma; [1],0%
Cc1nnc(-c2ccc3occ(-c4ccc(S(C)=O)cc4)c3c2)[nH]1 (stereo not drawn),%Inh,YES; [1],0%
same,%Inh,YSK1; [1],0%
same,%Inh,YSK4; [1],44%
same,%Inh,ZAK; [1],8%
same,%Inh,ZAP70; [1],0%
same,%Inh,p38-alpha; [1],13%
same,%Inh,p38-beta; [1],0%
same,%Inh,p38-delta; [1],3%
same,%Inh,p38-gamma; [1],9%
CCn1c(-c2ccccn2)nc2cnccc21 [SB-736398],%Inh,YES; [1],3%
same,%Inh,YSK1; [1],100%
same,%Inh,YSK4; [1],44%
same,%Inh,ZAK; [1],5%
same,%Inh,ZAP70; [1],6%
same,%Inh,p38-alpha; [1],0%
same,%Inh,p38-beta; [1],0%
same,%Inh,p38-delta; [1],23%
same,%Inh,p38-gamma; [1],0%
CCn1c(-c2cccnc2O)nc2cnccc21 [SB-736715],%Inh,YES; [1],0%
same,%Inh,YSK1; [1],0%
same,%Inh,YSK4; [1],0%
same,%Inh,ZAK; [1],0%
same,%Inh,ZAP70; [1],0%
same,%Inh,p38-alpha; [1],0%
same,%Inh,p38-beta; [1],0%
same,%Inh,p38-delta; [1],8%
same,%Inh,p38-gamma; [1],0%
CSc1nn2c(=O)cc(N3CCOCC3)nc2n1Cc1cccc(C(F)(F)F)c1C [GSK2363608],%Inh,YES; [2],19% and 22%
same,%Inh,YSK1; [2],1% and 0%
same,%Inh,YSK4; [2],40% and 30%
same,%Inh,ZAK; [2],10% and 0%
same,%Inh,ZAP70; [2],32% and 0%
same,%Inh,p38-alpha; [1],0%
same,%Inh,p38-beta; [1],0%
same,%Inh,p38-delta; [2],55% and 34%
same,%Inh,p38-gamma; [2],7% and 0%
Cc1ccc(NC(=O)Nc2cccc(C(F)(F)F)c2)cc1 [GSK955403],%Inh,YES; 1 µM,10%
same,%Inh,YSK1; 1 µM,0%
same,%Inh,YSK4; 1 µM,0%
same,%Inh,ZAK; 1 µM,39%
same,%Inh,ZAP70; 1 µM,0%
same,%Inh,p38-alpha; 1 µM,10%
same,%Inh,p38-beta; 1 µM,57%
same,%Inh,p38-delta; 1 µM,0%
same,%Inh,p38-gamma; 1 µM,46%
Cn1cncc1-c1ccc2ncnc(Nc3ccc(OCc4ccccc4)cc3)c2c1 [GW320571],%Inh,YES; [1],26%
same,%Inh,YSK1; [1],0%
same,%Inh,YSK4; [1],1%
same,%Inh,ZAK; [1],17%
same,%Inh,ZAP70; [1],0%
same,%Inh,p38-alpha; [1],0%
same,%Inh,p38-beta; [1],2%
same,%Inh,p38-delta; [1],21%
same,%Inh,p38-gamma; [1],0%
Cc1ccccc1-n1cnc2c(N)ncnc21 [SKF-97510],%Inh,YES; [1],11%
same,%Inh,YSK1; [1],9%
same,%Inh,YSK4; [1],0%
same,%Inh,ZAK; [1],9%
same,%Inh,ZAP70; [1],0%
same,%Inh,p38-alpha; [1],0%
same,%Inh,p38-beta; [1],0%
same,%Inh,p38-delta; [1],0%
same,%Inh,p38-gamma; [1],15%
Nc1nc(-c2nccs2)c(-c2ccnc3ccccc23)s1 [GW693542],%Inh,YES; [1],17%
same,%Inh,YSK1; [1],10%
same,%Inh,YSK4; [1],28%
same,%Inh,ZAK; [1],39%
same,%Inh,ZAP70; [1],0%
same,%Inh,p38-alpha; [1],0%
same,%Inh,p38-beta; [1],0%
same,%Inh,p38-delta; [1],22%
same,%Inh,p38-gamma; [1],30%
